# Sfp inh: inhibitors of Bacillus subtilis Sfp phosphopantetheinyl transferase. Q9F4F7. Biochemical Sfp PPTase activity, qHTS. Potency, µM, inactives show largest response in the series, negative = inhibition, most hits filed as inhibitors. actives 3.5% (n = 310,000);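 also: the enzyme is Sfp with the accession as filed and its product quenches rhodamine fluorescence; 0% = enzyme reaction without inhibitor and -100% = no enzyme wells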
#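 Step 1, compound plus 15 nM Sfp-PPTase, 15 min, room temperature. Step 2, add rhodamine-CoA (5 uM) and BHQ-2-YbbR (12.5 uM). Step 3, read 525/598 nm fluorescence at 0 and 30 min.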
# BAZ2B block: blocks human BAZ2B; AlphaScreen BAZ2B-H3K14Ac peptide displacement; Q9UIF8; Potency, µM (highest dose often 114 µM), inactives show top-dose activity change, negative = inhibition, most hits filed as inhibitors; actives 4.4% (n = 360,000); also: % is scaled to controls: 0 for no effect and ±100 for the full control effect; nearly all actives have a fitted effect of over 60% in size
#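 AlphaScreen displacement: compounds (up to 110uM) incubated 30 min at room temperature with a preformed 50 nM BAZ2B/50 nM biotinylated H3K14Ac peptide complex in PBS pH 7.4 with Tween-20. Donor and acceptor beads at 10 ug/mL final added, 20 min light-protected before reading.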
# L3MBTL1 block: L3MBTL1 (human) inhibition; Q9Y468; AlphaScreen L3MBTL1–H3K9me1 peptide binding; Potency, µM (doses to about 57.1 µM), inactives show top-dose activity, negative = inhibition, actives largely listed as inhibitors; actives 0.66% (n = 230,000); AID 485360; also: % is scaled to controls: 0 for no effect and ±100 for the full control effect; nearly all actives have a fitted effect of over 60% in size
#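 AlphaScreen proximity signal between nickel-chelate acceptor and streptavidin donor beads (final 10 ug/mL) reports binding of 50 nM L3MBTL1 to 75 nM biotin-H3 K9me1 peptide; complex incubated with compounds 30 min at room temperature; cefsulodin titration as control.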
# HP1b chromo inh: HP1-beta chromodomain-methylated histone interaction inhibition. actives 0.56% (n = 390,000). AlphaScreen HP1-beta / biotin-H3K9me3 peptide binding. Potency, µM (top dose mostly 114 µM), for the others: top-dose activity change, negative = inhibition, hits mostly inhibitors. P83916; also: nearly all actives have a fitted effect of over 70% in size
# Target sequence (P83916 whole entry, looked up): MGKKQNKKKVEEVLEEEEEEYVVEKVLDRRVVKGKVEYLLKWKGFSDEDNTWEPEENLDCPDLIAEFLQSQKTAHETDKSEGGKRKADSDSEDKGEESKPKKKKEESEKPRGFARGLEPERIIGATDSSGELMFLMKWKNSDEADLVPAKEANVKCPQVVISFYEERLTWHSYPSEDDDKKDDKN
#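 AlphaScreen: HP1-beta (50 nM) preformed 30 min with biotin-H3(1-18)K9me3 peptide (50 nM) in PBS pH 7.4, 0.01% Tween-20. Compound added for 30 min at RT, then streptavidin donor/nickel chelate acceptor beads (10 ug/mL) for 30 min.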
# JMJD2A Tudor: blocks the human JMJD2A Tudor domain; O75164; AlphaScreen JMJD2A-Tudor / H3K4me3 peptide binding; Potency, µM (series often up to 114 µM), for the others: at the top dose activity change, negative = inhibition, usual class: inhibitors; actives 4.4% (n = 390,000); AID 504339; also: % is scaled to controls: 0 for no effect and ±100 for the full control effect; nearly all actives have a fitted effect of over 50% in size
# G9a block: G9a (human) methyltransferase inhibition; Potency, µM (series often up to 102 µM), without a hit: top-dose activity, negative = inhibition, hits mostly inhibitors; AID 504332; actives 8.8% (n = 350,000); G9a H3K9 monomethylation, AlphaScreen, 2 h; Q96KQ7; also: % is scaled to controls: 0 for no effect and ±100 for the full control effect; nearly all actives have a fitted effect of over 75% in size
# Target sequence (Q96KQ7 913-1193 limits assumed): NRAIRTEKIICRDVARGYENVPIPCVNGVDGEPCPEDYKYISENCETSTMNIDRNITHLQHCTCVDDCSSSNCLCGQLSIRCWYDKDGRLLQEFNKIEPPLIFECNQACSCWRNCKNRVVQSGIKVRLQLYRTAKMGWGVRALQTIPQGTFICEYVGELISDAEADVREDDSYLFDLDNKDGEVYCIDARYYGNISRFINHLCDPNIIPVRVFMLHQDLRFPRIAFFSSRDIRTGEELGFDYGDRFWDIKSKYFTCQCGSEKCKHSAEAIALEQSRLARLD
#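 AlphaScreen detection with an anti-monomethyl H3K9 antibody quantified product after a 2 h room-temperature reaction containing 500 nM biotinylated H3K9 peptide, 20 µM SAM and 20 nM enzyme, which had been preincubated 15 min with compound.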
# Starred values were filed as active, the others as inactive; ? = inconclusive; nt = no result given; [ ] = dose if it differs, or a comment. Most compounds without a hit are left out; they make up all but 12% or so of the library. Calls follow the shape of the dose curve; as a rule, active = well fitted curve in the direction sought with a large enough effect; inconclusive = small, poorly fitted or top-dose-only effect, or another doubt; inactive = no such curve, though single readings can be large; an effect the other way counts as inactive or inconclusive. Potency is read from the fitted curve at half-maximal effect.
SMILES,Sfp inh,BAZ2B block,L3MBTL1 block,HP1b chromo inh,JMJD2A Tudor,G9a block
COc1cccc(OCC(O)CN2CCN(c3ccccn3)CC2)c1 (stereo not drawn),-4%,-9%,10%,24%,-27%,45µM*
COc1ccc(N2CCN(C(=O)CCn3cnc4onc(-c5ccc(F)cc5)c4c3=O)CC2)cc1,nt,?,nt,-10%,?,14µM*
CC(C)C(=O)N(Cc1cc(=O)[nH]c2ccccc12)c1ccccc1,8%,-14%,15%,15%,-14%,?
Cc1ccc(S(=O)(=O)N2CCN(c3nc(-c4ncco4)nc4ccccc34)CC2)cc1,nt,nt,nt,1%,-35%,nt
O=C(COC(=O)c1ccco1)Nc1ccccc1[N+](=O)[O-],20%,-22%,2%,28%,-12%,-4%
CCCS(=O)(=O)NCCc1sc2nc(-c3ccc(Cl)cc3)nn2c1C,nt,-12%,nt,24%,-2%,21%[59 µM]
Cc1ccccc1NC(=O)Cn1c(=O)n(Cc2ccc3c(c2)OCO3)c(=O)c2oc3ccccc3c21,nt,-4%,nt,18%,-11%,-3%[59 µM]
CCNC(=O)COC(=O)C1CCC(=O)N(c2ccc(OC)cc2)C1c1ccc(OC)cc1 (stereo not drawn),12%,31%,nt,21%,-18%,-5%[59 µM]
CCc1nnc(NC(=O)CSCc2cc(=O)c3ccc(C)cc3[nH]2)s1,nt,1%,nt,17%[57 µM],-22%,5%[59 µM]
O=C(c1cc(COc2ccc(F)cc2Cl)on1)N1CCCCCC1,1%,35%,nt,41%,16%,90%
COCCN(C(=O)CSc1nnc(-c2ccc(C(C)(C)C)cc2)n1N)c1c(N)n(CC(C)C)c(=O)[nH]c1=O,nt,5%,1%,40%,-4%,40µM*
Cc1ccc(C(=O)O)cc1-n1c(C)cc(C=O)c1C,22%,79µM*,?,15%,-30%,?
COc1ccc(N2C(=S)NC(C)(C)CC2(C)c2ccc(OC(C)=O)cc2OC(C)=O)cc1 (stereo not drawn),9%,?,nt,11%,-21%,79µM*
O=C(Nc1cccc(Cl)c1)Nc1ccc2nccnc2c1,-19%,-22%,nt,32%,3%,50µM*
COc1ccc(N2CC(NC(=O)COc3ccccc3C)CC2=O)cc1OC (stereo not drawn),nt,-2%,nt,39%,-14%,14%[59 µM]
Cc1cc(C)c2nc(NNC(=O)c3ccc(S(=O)(=O)N4CC(C)CC(C)C4)cc3)sc2c1 (stereo not drawn),?,10µM*,?,-12%,16µM*,28µM*
COc1cccc(-n2c(=O)c3c(C)c(C)sc3n(Cc3ccccc3C#N)c2=O)c1,nt,-1%,nt,5%,-18%,10%[59 µM]
N#Cc1c(-c2ccccc2)cc(C2CC2)nc1SCC(=O)O,-18%,-32%,9%,20%,-26%,11µM*
Cn1c2cc(S(C)=O)sc2c2cnn(Cc3cccc(N)c3)c(=O)c21 (stereo not drawn),nt,nt,nt,nt,-23%,nt
O=C(CNc1ccc2c(c1)OCO2)N/N=C\c1ccccc1Cl,-33%,50µM*,0%,?,?,?
O=C(CSc1nnc(-c2cccnc2)n1Cc1ccco1)c1ccc(Br)cc1,-5%,-7%,-13%,28%,-22%,-15%
C=CCSc1nnc(NC(=O)CSc2nc3ccccc3[nH]2)s1,17%,-8%,-3%,27%,1%,1.8µM*
C=CCn1c(OCc2ccccc2)n[nH]c1=S,-4%,-17%,nt,?,3.2µM*,8.9µM*
CCc1c2c(nc3cccc(OC)c13)OC(CC)C2 (stereo not drawn),12%,nt,nt,nt,nt,nt
O=C1CC(N2CCN(c3ccc(O)cc3)CC2)C(=O)N1Cc1cccs1 (stereo not drawn),-85%,-9%,-7%,?,56µM*,-3%[12.7 µM]
SMILES,Sfp inh,BAZ2B block,L3MBTL1 block,HP1b chromo inh,JMJD2A Tudor,G9a block
CC(=O)Nc1nc(C)c(S(N)(=O)=O)s1,31%,-1%,-1%,42%,-7%,2%
CC(C)(C)N1C(=O)[C@H]2[C@H]3[C@H](O)[C@H](O)C/C(=N/OCc4ccccc4)[C@@H]3CC[C@@H]2C1=O,2%,nt,nt,nt,nt,nt
O=C1CCc2cc(S(=O)(=O)Nc3cc(F)cc(Cl)c3)c(F)cc2N1,nt,nt,nt,nt,-18%,nt
CC1=NN(c2ccccc2)C(=O)/C1=C/c1c(O)n(-c2ccc(F)c(Cl)c2)[nH]c1=O,?,35µM*,-29%,?,50µM*,?
Cc1ccc2oc(C(=O)N(Cc3ccc(N(C)C)cc3)C3CCS(=O)(=O)C3)c(C)c2c1 (stereo not drawn),4%,11µM*,nt,?,20µM*,25µM*
CCOC(=O)C(=NCCCN(C)C)NNc1cc(C(F)(F)F)ccc1Cl,-35%,-34%,nt,?,45µM*,40µM*
CN(C)CC/C=C1/c2ccccc2Sc2c(O)cc(Cl)cc21,?,?,-10%,-22%,?,25µM*
Oc1nc(Nc2cccc(Cl)c2)sc1/C=C1\C=Nc2ccccc21,-2%,-38%,-7%,-17%,?,?
CC(OC(=O)c1cc(=O)c2ccccc2o1)C(=O)Nc1ccc(N(C)C)cc1 (stereo not drawn),nt,-2%,9%,16%,?,3.2µM*
O=C(N[C@@H](Cc1ccccc1)C(=O)CCl)OCc1ccccc1,nt,4%,3%,55%,-9%,15µM*
C/C(N)=C(/C#N)C(=O)CSc1nc2ccccc2c(=O)n1Cc1ccc(F)cc1,71µM*,?,?,5%,-21%,-44%
Cc1c(O)ccc(C(=O)CN2CCN(c3ccccc3)CC2)c1O,10%,?,nt,87%,2%,45µM*
Cc1csc2nc(COc3ccc(NC(=O)COc4ccccc4F)cc3)cc(=O)n12,nt,-4%,nt,25%,-13%,?
COc1ccccc1OCCOCCOc1ccc(C)cc1Br,-6%,140%,45%,244%,104%,142%[59 µM]
COc1ccc(S(=O)(=O)NCC(c2ccco2)S(=O)(=O)c2cccs2)cc1C (stereo not drawn),nt,-14%,nt,34%,-5%,-22%[59 µM]
COc1ccc(-n2cc(C(=O)NCCc3ccc(C)cc3)c3ccccc3c2=O)cc1,nt,?,nt,12%,?,?
COc1cccc(Cn2c(CNC(=O)c3cc([N+](=O)[O-])ccc3Cl)nc3cccnc32)c1,nt,-27%,nt,8%[57 µM],-26%,45%[59 µM]
COc1ccc(NS(=O)(=O)c2ccc3oc(=S)[nH]c3c2)cc1,5%,-21%,-4%,38%,4%[11.4 µM],35µM*
COc1ccccc1C(=O)O/N=C(\N)c1ccccn1,-17%,16%,22%,15%,-16%,nt
Cc1cc(NO)nc(-c2ccc(Br)cc2)n1,?,nt,-6%,?,20µM*,?
